In PubChem BioAssay (NCI) one finds growth data, which are given here for 22 molecules.

Holding throughout (experiment): NCI-60 one-dose screen, 48 h (100 = growth as untreated, 0 = no growth, -100 = all killed)
Holding throughout (details): 10 µM unless noted

For experiment [1], the system named is SNB-75 CNS.
Experiment [2] relates to SNB-19 CNS.
Experiment [3] relates to U251 CNS.
For experiment [4], the system named is SK-MEL-5 melanoma.
The subject of experiment [5] is UACC-62 melanoma.
Experiment [6] has as its system LOX IMVI melanoma.
Experiment [7] has as its system SK-MEL-28 melanoma.
Experiment [8] concerns PC-3 prostate.
The test system of experiment [9] is SK-MEL-2 melanoma.

The structures appear in SMILES notation. This is part of a sample that, as a whole, favours compounds with a hit. Of some 83,000 tested, about 20% had one in any assay.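 Note: values are percent growth. 100 is the growth of untreated cells, values between 100 and 0 indicate rising inhibition; between -100 and 0 indicates cell death.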 Values without a mark were called inactive. Active and inactive are the calls of the source. How the source made its calls: active means growth percent below 10; inactive means the rest.

For the molecule `c1csc([C@@H]2C[C@@H]3Cc4ccc5ccccc5c4N2O3)c1`, the growth in [1] is 87.1%; in experiment [2], 97.5%; in experiment [3] it was 96.8%; in experiment [4] it was 101%; in experiment [5] it was 79.7%; in experiment [6] it was 98.9%. Moreover, the growth in [7] was 103%.
`CSc1ccc2c(c1)N(CCC1CCCCN1C)c1ccccc1S2` (stereo not given): the growth was 34.5% in experiment [1]; 75.3% in experiment [2]; 34.3% in experiment [3]; 34.1% in experiment [8]; 23.7% in experiment [4]; 23.5% in experiment [6]. The growth in experiment [7] was 81.7%; in experiment [9], 88.6%.
As for `COc1cccc(CCC2C(=O)CCCC2=O)c1`, the growth was 108% in experiment [1]; 96.8% in experiment [2]; 109% in experiment [3]; 104% in experiment [8]; 104% in [4]; 103% in experiment [5]. In addition, the growth in experiment [6] is 117%; in [7] it was 119%; in experiment [9], 112%.
As for `Clc1ccc(CCC(Cn2ccnc2)Sc2c(Cl)cccc2Cl)cc1` (stereo not given), the growth in experiment [1] is 92.5%; in experiment [2], 80.2%; in [3], 57.2%; in [8] it was 26.5%; in experiment [5], 55%; in experiment [6], 40.5%. Also, the values for the growth in experiment [7] and in [9] were 102% and 72.8%, respectively.
In the case of `CCCOc1ccc2c(c1)CC[C@@H]1[C@@H]2CC[C@@]2(C)[C@H]1CC[C@]2(C)O`, the growth was 73.4% in experiment [1]; 94.3% in [2]; 72% in experiment [3]; 92.7% in experiment [4]; 95.8% in experiment [5]; 65% in [6]. In addition, in experiment [7], the growth was 85.3%.
In the case of `O=[N+]([O-])c1cnc(Sc2ccncn2)c([N+](=O)[O-])c1`, the growth was 95.2% in [1]; 102% in experiment [2]; 100% in [3]; 96.3% in experiment [8]; 92% in [4]; 96.8% in experiment [6]. Moreover, the figures for the growth in experiment [7] and in experiment [9] were 98.3% and 110%, respectively.
In the case of `COC(=O)CCC1=C(CC(=O)OC)C(C)=N/C1=C\c1[nH]c(-c2ccc[nH]2)cc1OC`, the growth in [1] is 12.9%; in [2], 69.3%; in experiment [4], -22.7% (active); in experiment [5] it was -4.87% (active); in [6] it was -48.3% (active); in [7], 56.9%.
With `CC(NC(=O)C(C)Oc1ccc(Cl)cc1Cl)C(=O)O` (stereo not given), the growth in experiment [2] is 96.2%; in experiment [3], 105%; in experiment [8], 102%; in experiment [4] it was 101%; in experiment [5], 91.7%; in [7] it was 113%. Moreover, the growth in [9] was 97.4%.
In the case of `CC12CCC3C(CCC4CC(=O)/C(=C\O)CC43C)C1CCC(=O)O2` (stereo not given), the growth in experiment [1] is 97.5%; in [2] it was 119%; in experiment [3], 100%; in experiment [4] it was 113%; in experiment [5], 109%; in [7], 114%. The growth in experiment [9] is 121%.
In the case of `Cc1cc(C)c2c(c1)N1OC(C2)C[C@H]1/C=C/c1ccccc1` (stereo not given in full), the growth in [1] was 109%; in experiment [2], 103%; in experiment [3] it was 107%; in experiment [4], 93.7%; in experiment [5], 88%; in experiment [6], 94.4%. In addition, the growth in experiment [7] was 104%.
Turning to `CCOC(=O)c1c(C)c(C(=O)OCC)n(C)c1C`, the growth in [1] is 83.6%; in [3] it was 99.5%; in [4], 126%; in experiment [5], 83.8%; in experiment [6], 103%; in [7], 116%.
On to `O=C(Nc1nc2ccccc2s1)c1cc(-c2ccc(F)cc2)n2nc(-c3ccccc3)cc2n1`, for which the growth was 38.4% in experiment [1]; 71.3% in experiment [2]; 56.9% in [8]; 72.6% in [4]; 70.6% in [5]; 45.6% in experiment [6]. Besides, the growth in experiment [7] was 85.4%.
For `C[C@]12CC[C@@H]3c4ccc(O)cc4CC[C@H]3[C@@H]1CC[C@@H]2NS(=O)(=O)c1cccc(Br)c1`, the growth is 72.7% in [1]; 95.2% in [2]; 38.7% in [8]; 61.3% in experiment [4]; 70% in [5]; 88.3% in experiment [7].
For the molecule `O=C(Nc1ccc(Nc2ccncc2)cc1)c1ccc(Nc2ccnc3ccc([N+](=O)[O-])cc23)cc1[N+](=O)[O-]`, the growth in experiment [1] was 85.8%; in experiment [2] it was 29.6%; in [3] it was -46.1% (active); in [4] it was 103%; in experiment [6], 21.1%; in [7], 54.6%. Also, in [9], the growth was 82.2%.
Take `COc1ccc(C(=O)Nc2nc(-c3ccc(Cl)cc3)cs2)cc1`: the growth in experiment [1] was 98.7%; in [2] it was 104%; in [8], 98.3%; in experiment [4], 98.9%; in [5], 102%; in experiment [7], 101%.
For the molecule `CC(=O)n1c2ccccc2c2ccccc21`, the growth is 97.6% in experiment [1]; 113% in experiment [2]; 104% in experiment [3]; 108% in [4]; 114% in experiment [5]; 107% in experiment [7]. The growth in experiment [9] was 123%.
As to `O=[N+]([O-])c1ccc(N/N=C\c2ccccc2[N+](=O)[O-])nc1`, the growth in experiment [1] was 103%; in experiment [2], 99.4%; in experiment [8] it was 99.7%; in experiment [4], 105%; in [5] it was 96.7%; in [6], 105%. Also, the growth in experiment [7] is 110%; in experiment [9] it was 95.6%.
For the molecule `Cc1cc(C)n(C(=O)c2nn(-c3ccc(Cl)cc3)cc2O)n1`, the growth in experiment [1] was 29.8%; in experiment [2] it was 26.3%; in experiment [3], 19.4%; in experiment [4], 79.3%; in experiment [5] it was 52.9%; in experiment [6], 41.4%. Besides, the values for the growth in experiment [7] and in [9] were 71.7% and 88.3%, respectively.
With `CC(=O)c1nc2ccccc2n1CCn1cc(CC(N)C(=O)O)c2ccccc21` (stereo not given), the growth was 74.7% in experiment [1]; 92.6% in experiment [2]; 102% in [3]; 96.1% in [4]; 79.5% in experiment [5]; 89.4% in experiment [6]. Further, the growth in [7] was 109%.
For `COc1ccc(-c2cncn2-c2ccc(-c3nc4cc(OC)c(OC)c(OC)c4s3)cc2)cc1N`, the growth in [2] is 72.1%; in experiment [3], 56.3%; in experiment [8], 30.1%; in experiment [4], 26.9%; in experiment [5], 53.7%; in experiment [6], 62.4%. Moreover, the growth in experiment [7] was 78.5%; in experiment [9] it was 7.6% (active).
In the case of `Clc1ccc(-c2nc(-c3cccs3)no2)c(Cl)c1`, the growth in experiment [1] was 63.5%; in [2] it was 104%; in experiment [8], 83.2%; in [4], 83.9%; in experiment [5], 89%; in experiment [6], 103%. Further, the values for the growth in experiment [7] and in experiment [9] were 104% and 123%, respectively.
For the molecule `COc1ccc(C2CC(c3ccc(OC)c(OC)c3)=NN2C(=O)c2cc(OC)c(OC)c(OC)c2)cc1` (stereo not given), the growth was 38.9% in experiment [2]; 26% in experiment [3]; 30.5% in [8]; 5.8% (active) in experiment [4]; 41.9% in experiment [5]; 36.1% in [6]. Moreover, the growth in experiment [7] is 70.5%; in experiment [9] it was 12.6%.
